# HT1080 IDH1KD tx – HT-1080 IDH1 knockdown cell toxicity (counter line) | HT-1080 IDH1 knockdown viability, ATP luminescence, 48 h | Potency, µM (highest dose often 46.1 µM), for inactives: at the top dose activity, negative = toxicity, hits mostly cytotoxic | 2% of 360,000 active | AID 686971;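 further: potency means the concentration at half of the fitted maximal effect; 0% = DMSO wells and -100% = cell-free medium wells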
#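 Knockdown cells (IDH1KD HT-1080) received compounds 2 h after plating at 750 cells/well and were kept 48 h at 37 °C in 5% FBS RPMI. A CellTiter-Glo luminescence read gave % activity for curve fitting.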
# DT40 TDP1 no CPT – qHTS for Inhibitors of human tyrosyl-DNA phosphodiesterase 1 (TDP1): qHTS in cells in absence of CPT; Potency, µM (titrated, usually from 46.2 µM), without a hit: top-dose activity change, negative = growth inhibition, hits mostly inhibitors; DT40 Tdp1-/- hTDP1 cells, no CPT, ATP luminescence, 48 h; AID 686978, 2013; 15% of 420,000 active; further: potency means the concentration at half of the fitted maximal effect; nearly all actives have a fitted effect of over 55% in size
#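 Seeded 400 DT40-hTDP1 cells/well (vehicle DMSO, no 20 nM CPT); pinned compounds; ≥48 hr at 37 °C; CellTiter-Glo luminescence as viability measure.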
# HT1080NT lethal – kills 2HG-producing HT-1080-NT fibrosarcoma cells; Potency, µM (highest dose often 46.1 µM), inactives show at the top dose activity, negative = less viability, usual class: cytotoxic; AID 686970; HT-1080-NT fibrosarcoma viability, CellTiter-Glo ATP luminescence, 48 h; 1.6% of 360,000 active;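 further: NT is the 2HG producing partner of a matched IDH1 knockdown line; potency means the concentration at half of the fitted maximal effect; 0% = DMSO-treated cells and -100% = media-only wells without cells; nearly all actives have a fitted effect of over 55% in size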
#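 Compounds were tested in concentration-response format on HT-1080-NT cells for 48 hours at 37 degrees C. Cell viability came from CellTiter-Glo luminescence; curves were classified by r2, response magnitude and activity.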
# 12-LOX inh – blocks human arachidonate 12S-lipoxygenase. AID 1671190. P18054. purified 12hLO, xylenol orange hydroperoxide absorbance. Potency, µM (titrated, usually from 108 µM), inactives show at the highest dose activity change, negative = inhibition, most hits filed as inhibitors. 1.1% of 580,000 active; further: potency means the concentration at half of the fitted maximal effect
# Target sequence (P18054 whole entry, looked up): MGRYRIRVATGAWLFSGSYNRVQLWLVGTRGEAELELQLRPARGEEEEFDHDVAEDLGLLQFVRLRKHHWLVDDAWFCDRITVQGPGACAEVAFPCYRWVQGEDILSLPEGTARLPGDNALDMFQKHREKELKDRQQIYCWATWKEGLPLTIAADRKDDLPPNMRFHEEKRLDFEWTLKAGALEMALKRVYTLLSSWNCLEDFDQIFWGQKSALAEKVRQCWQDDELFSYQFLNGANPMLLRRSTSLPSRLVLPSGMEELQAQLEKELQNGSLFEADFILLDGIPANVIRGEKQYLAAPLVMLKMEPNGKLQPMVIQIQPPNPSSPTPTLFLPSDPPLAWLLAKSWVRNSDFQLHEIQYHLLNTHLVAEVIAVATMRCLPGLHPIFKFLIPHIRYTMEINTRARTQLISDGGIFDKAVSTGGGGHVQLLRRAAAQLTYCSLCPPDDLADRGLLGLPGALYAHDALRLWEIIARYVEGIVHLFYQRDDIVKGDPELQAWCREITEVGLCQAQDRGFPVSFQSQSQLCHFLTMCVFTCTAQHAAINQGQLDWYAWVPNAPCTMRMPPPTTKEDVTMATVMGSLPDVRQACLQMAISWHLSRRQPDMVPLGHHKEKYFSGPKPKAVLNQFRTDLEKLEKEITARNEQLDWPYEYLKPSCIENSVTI
#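 Purified human 12hLO at 150 nM in 25 mM Hepes, 0.01% Triton X-100, pH 7.0, preincubated 15 min at room temperature with compound. Reaction started with 40 uM arachidonic acid, 30 min at room temperature. Hydroperoxide measured by Fe-xylenol orange, 573/405 nm absorbance ratio.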
# IL-1B inflam inh – blocks inflammasome-driven IL-1 beta release | activity change, % at 57.5 µM | 4.7% of 360,000 active | THP-1 LPS/ATP IL-1B secretion, AlphaLISA, 16 h; active compounds read low | AID 743279; in the data active means activity change below about -50%; inconclusive means mostly about -30% to -49%
#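 THP-1 cells pretreated 1 hr with compounds (up to 57.5 uM final), then stimulated with LPS (250 ng/mL final) plus ATP (1.25 mM final); secreted IL-1B measured by AlphaLISA after 16 hr, decreased signal indicating inhibition.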
# TDP1 cell CPT – DT40-hTDP1 cell growth loss with CPT. AID 686979. 12% of 420,000 active. Potency, µM (titrated, usually from 46.2 µM), inactives show at the highest dose activity change, negative = growth inhibition, usual class: inhibitors. chicken DT40 Tdp1-/-;hTDP1 cells + 20 nM CPT, ATP luminescence, 48 h; further: potency means the concentration at half of the fitted maximal effect; nearly all actives have a fitted effect of over 55% in size
#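 Chicken DT40 Tdp1-/- cells complemented with human TDP1, 400 cells/well, exposed to compounds plus 20 nM camptothecin for at least 48 h at 37 C; viability read as ATP content by CellTiter-Glo luminescence.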
# An asterisk follows results filed as active; ? = inconclusive; . = no result shown; [ ] = dose if it differs, or a comment. The full list was thinned out, with hits kept by preference. Unless noted, the call rests on the fitted dose curve; in most records, active means well fitted curve in the direction sought with a large enough effect; inconclusive means small, poorly fitted or top-dose-only effect, or another doubt; inactive means no such curve, though single readings can be large; an effect the other way counts as inactive or inconclusive. Unless noted, on the % scale 0 is the no-effect control and ±100 the full control effect.
SMILES,HT1080 IDH1KD tx,DT40 TDP1 no CPT,HT1080NT lethal,12-LOX inh,IL-1B inflam inh,TDP1 cell CPT
COc1ccccc1CNc1nc(NC(C)C)nc2cc(-c3ccccc3)sc12,?,4.1µM*,?,?,-115*,2.6µM*
O=C(/C=C/c1ccc(F)cc1)NCCc1ccccn1,.,.,.,29%,.,.
O=C(c1ccccn1)N1CCCCCC1CN1CCCC1 (stereo unspecified),.,.,.,87%,.,.
C=C(C)CNC(=S)NNC(=O)CCn1c2cc(Cl)ccc2c2ccc(Cl)cc21,1%,?,5%,?,14,-31%
CCn1nccc1C(=O)N1CCC2(CC1)NC(=O)N(c1cccc(F)c1)N2,.,.,.,4µM*,.,.
CCCCOc1ccc(NC(=O)CCC)c2cccnc12,.,.,.,-15%,.,.
CS(=O)(=O)c1cccc(OC(=O)/C=C/c2cccc(OCc3ccccc3)c2)c1,.,.,.,-13%,.,.
CNC(=S)NNC(=O)c1ccc(C)s1,.,.,.,24%,.,.
Cn1c2c(c(=O)n(C)c1=O)C(c1cc(Br)ccc1F)CC(=O)N2 (stereo unspecified),.,-22%,.,-4%,.,10%
COCCN1CCCN(C(=O)c2cccc(Cl)c2)c2ccccc21,.,.,.,34%,.,.
Fc1ccc(-c2cc(-c3nc(-c4ccccc4)no3)[nH]n2)cc1,.,-27%,.,4%,.,-16%
COc1ccc2c(c1)CCC1(C)CC(=O)C=C21 (stereo unspecified),-5%,-24%,-2%,4%,-24,3%
COc1ccc(C(=O)Nc2ccc(-c3noc([C@@H]4CCCN4Cc4c[nH]c5ccccc45)n3)cn2)cc1,.,.,.,-5%,.,.
Cc1cc2c(cc1NC(=O)c1ccc(C(C)(C)C)cc1)n(C)c(=O)c(=O)n2C,.,26µM*,.,-10%,.,23µM*
Nc1cnn(Cc2ccccc2F)c1,?,21µM*,?,-8%,16,?
C=CCOC(=O)C(NC(=O)c1ccccc1)=C(C)C,.,.,.,-18%,.,.
Cc1ccccc1-c1nn(-c2ccc(F)cc2F)cc1CNCCN(C)C,-21%,-25%,-4%,42%,?,-13%
COc1ccc(C2C=C(c3ccc(Cl)cc3)Nc3nc(-c4ccc(Cl)cc4)nn32)cc1 (stereo unspecified),.,4.6µM*,.,5.6µM*,.,8.2µM*
COC(=O)CN=Cc1c(C)[nH]n(-c2ccccc2)c1=O,-4%,-2%,-2%,9%,0,-4%
CCCCn1nnnc1C(c1ccc(OC)cc1)N1CCN(C/C=C/c2ccccc2)CC1 (stereo unspecified),?,18µM*,?,?,?,?
COc1cccc(CNC(=O)c2ccc(S(=O)(=O)N3CCc4ccccc4C3)cc2)c1,.,.,.,6%,.,.
CCOc1ccc2nc(N3CCC(C(=O)N4CCN(C(=O)c5ccco5)CC4)CC3)sc2c1,7%,23µM*,8%,.,1,?
Cc1ccc(O)c(C(=O)c2cc(C#N)c3nc4ccccc4n3c2)c1,8%,9.2µM*,26%,?,-16,?
O=C(NC1CCCCC1)c1cc([N+](=O)[O-])[nH]n1,-4%,18µM*,-12%,-20%,14,?
CCOCCCNC(=O)c1[nH]c2cc(OC)ccc2c1Sc1ccccc1,.,-4%,.,-17%,.,-25%
